Screening results: PubChem, several laboratories
Shown are actives, neighbours in structure and some others; about 2.6% of the full set was active somewhere.
Granule exo inh: LAMP-1 surface exposure blockers, TALL-104 cells – cell-based, flow cytometry, MLPCN library, primary screen; TALL-104 LAMP-1 surface exposure; cells stimulated with thapsigargin and PMA; inhibition, % at 10 µM; 0.66% of 360,000 active; AID 651702, 2012;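 active = inhibition above about 55%, limit read from the data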
Platelet DG rel: inhibitors of platelet dense granule secretion, primary screen, cell-based, MLPCN, human platelets; human platelet-rich plasma, SFLLRN dense granule ATP release, luminescence; inhibition, %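 (compounds screened at 7.5 µM in platelet-rich plasma)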; 0.22% of 300,000 active; AID 1663, 2009;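 active = mean replicate score, as percent of positive control, at or above 50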
ABHD5 PLIN5 PPI: ABHD5-PLIN5 interaction inhibitors, primary screen, cell lysate, split luciferase complementation, luminescence. AID 602281, 2012. inhibition, % at 4 µM. Split G. princeps luciferase complementation, 4 h. Perilipin-5 (Homo sapiens) + 1-acylglycerol-3-phosphate O-acyltransferase ABHD5 (Homo …. 0.78% of 360,000 active;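 active = inhibition above the mean inhibition across every tested compound plus 3 SD, cut at about 22% in these data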;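 note: 0% = DMSO only wells and the 100% control is not disclosed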
PfM18AAP inh-1: PfM18AAP inhibitors, malaria aminopeptidase, primary screen, biochemical, QFRET, recombinant enzyme | M18 aspartyl aminopeptidase (Plasmodium falciparum 3D7) | H-Glu-NHMec fluorogenic cleavage | inhibition, % at 7.35 µM | 1.2% of 290,000 active | AID 1822, 2009;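 active = inhibition above the campaign mean inhibition over all tested compounds plus 3 SD, cut at about 28% in these data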;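 note: 0% = plate median of test compound wells and 100% = 2 mM ZnCl2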
Rce1 inh: yeast Rce1p protease inhibitors, primary screen, biochemical, fluorescence, cell-free homogeneous. calls only. 0.27% of 290,000 active. yeast membranes, quenched prenylated peptide cleavage fluorescence. CAAX prenyl protease 2 (Saccharomyces cerevisiae (strain ATCC 204508 / S288c)), Q03530;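 active = fall in fluorescence gain of 50% or more versus controls, with final raw signal at or below 3038400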;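 note: plate controls were neutral control wells for no effect and wells lacking membranes for full effect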
Target sequence (Q03530 whole entry, looked up): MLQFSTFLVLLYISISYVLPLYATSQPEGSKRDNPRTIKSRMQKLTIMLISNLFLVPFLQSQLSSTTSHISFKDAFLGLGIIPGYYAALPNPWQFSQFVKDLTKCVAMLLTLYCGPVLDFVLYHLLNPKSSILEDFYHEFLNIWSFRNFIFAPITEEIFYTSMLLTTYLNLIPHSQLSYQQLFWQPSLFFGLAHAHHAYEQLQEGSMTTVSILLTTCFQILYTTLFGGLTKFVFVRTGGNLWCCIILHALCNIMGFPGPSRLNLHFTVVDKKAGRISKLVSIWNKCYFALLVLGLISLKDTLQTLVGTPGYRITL
PfM18AAP inh-2: PfM18AAP inhibitors, malaria aminopeptidase, confirmation, biochemical, QFRET, recombinant enzyme, triplicate | shares compounds with PfM18AAP inh-1 | H-Glu-NHMec fluorogenic cleavage | inhibition, % at 7.35 µM | 28% of 2,400 active;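 active = mean inhibition over replicate wells above the hit cutoff set for the earlier primary screen, cut at about 29% in these data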;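 note: 0% = median of test compound wells and 100% = 2 mM ZnCl2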
CTSL1 counter: cathepsin L1 inhibitors, retest, confirmation, counter-screen for PFM18AAP inhibitor project, biochemical, QFRET, triplicate; shares compounds with PfM18AAP inh-1; purified cathepsin L1, Z-Leu-Arg-MCA fluorescence; inhibition, % at 5.96 µM; 2,400 tested, under 10 active; AID 2178, 2009;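 active = average inhibition across replicates above the hit cutoff set in the earlier primary screen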;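 note: 0% = median of test compound wells and 100% = Z-Phe-Ala-diazomethylketone 1 µM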
Target sequence (P07711 whole entry, looked up): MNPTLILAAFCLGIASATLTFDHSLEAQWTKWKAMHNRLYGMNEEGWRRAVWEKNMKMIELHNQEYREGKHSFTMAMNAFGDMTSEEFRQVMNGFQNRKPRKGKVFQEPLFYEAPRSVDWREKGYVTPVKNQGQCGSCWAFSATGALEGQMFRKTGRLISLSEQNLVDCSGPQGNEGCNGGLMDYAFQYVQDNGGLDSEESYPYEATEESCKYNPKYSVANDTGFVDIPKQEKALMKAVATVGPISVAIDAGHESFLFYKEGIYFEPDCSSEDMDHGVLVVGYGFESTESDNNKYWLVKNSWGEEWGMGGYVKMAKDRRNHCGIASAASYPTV
Starred values were filed as active, the others as inactive; i = inactive; x = not tested or not shown; + = active, no number.

SMILES	Granule exo inh	Platelet DG rel	ABHD5 PLIN5 PPI	PfM18AAP inh-1	Rce1 inh	others
Oc1ccc(CC2CC3CCN2CC3)cc1O (stereo not drawn)	-2	1	-2	57*	i	PfM18AAP inh-2=28;CTSL1 counter=-4
COC(=O)C1CN(C#N)N(c2ccc(Cl)cc2)C12c1ccccc1-c1ccccc12 (stereo not drawn)	69*	x	74*	2	i
Cc1ccc(C2C(=O)NC(=O)NC2=O)cc1	-3	5	1	x	i
CC1CN2C(=O)C1(c1ccccc1)C(=O)NC2=S (stereo not drawn)	-6	x	-2	x	x
O=C(CN1CCOCC1)c1ccc2cc[nH]c2c1	10	1	0	-4	i
CCOC(=O)c1c(-n2c(C)cc(/C=C3\C(=O)NC(=O)N(C)C3=O)c2C)sc2c1CCCC2	57*	-6	-16	10	i
O=C1NC(=O)N(Cc2ccc(F)cc2)C(=O)/C1=C/c1cccs1	56*	25	1	-5	i
CCCC[C@@H](C)C[C@@H](C)C(=O)N(C)[C@@H](CC(C)C)C(=O)N[C@H](C(=O)N(C)[C@H](C(=O)N1C[C@@H](O)C[C@H]1C(=O)N1C(=O)C=C[C@@H]1C)C(C)C)C(C)OC(C)=O (stereo partly drawn)	6	x	43*	x	x
COC1CC2C=C(C)C=CC=CC(=O)NC(c3ccccc3)CC=CCCC(O)CC(=O)C2=C1O (stereo not drawn)	36	x	22*	x	x
N#Cc1c(Cl)nc(Cl)c2c1CCN(Cc1ccccc1)C2	3	-31	-6	-6	+
NNc1n[nH]c(=S)n1N	25	-5	-26	42*	i	PfM18AAP inh-2=40*;CTSL1 counter=3
COc1ccc(N2CCN(CCCN)CC2)cc1	0	63*	-6	-9	i
CCOC(=O)c1c(-c2ccc(OC)cc2)oc2ccc(OC(=O)N(C)C)cc12	9	8	0	-2	+
CCOC(=O)c1ccc(NC(=O)c2c(O)[nH]c(=O)[nH]c2=O)cc1	1	14	-4	7	i
Cc1ccc(N2C(=O)NC(=O)/C(=C/c3ccc(-c4ccc(C(=O)O)c(Cl)c4)o3)C2=O)cc1	10	2	22*	9	i
O=C1NC(=O)N(Cc2ccccc2Cl)C(=O)/C1=C/c1cccs1	25	8	-1	8	i
O=S(=O)(O)C(=Cc1ccccc1)c1ccccc1 (tested in a mixture with another compound)	-4	x	2	x	x
Cc1cc(C=C2C(=O)NC(=S)NC2=O)c(C)n1C1CCCC1	-2	6	17	12	i
COC(=O)C(O)(c1ccc(N=Cc2ccccc2O)c(C)c1)C(F)(F)F (stereo not drawn)	2	3	-4	3	i
Cc1ccc(N2C(=O)NC(=O)/C(=C/c3ccc(OC(=O)c4cccs4)cc3)C2=O)cc1	5	-2	34*	8	i
Cc1cc(/C=C2\C(=O)NC(=O)N(c3ccc(Cl)cc3)C2=O)c(C)n1-c1sc2c(c1C#N)CCCC2	-5	-1	10	17	i
C[C@H](CO)N1C[C@H](C)[C@@H](CN(C)C(=O)Oc2cccc3ccccc23)OCc2cn(nn2)CCCC1=O	-2	x	4	x	x
CN1C(=O)C(=Cc2ccccc2OCc2ccc(Cl)cc2)C(=O)N(C)C1=O	-3	-1	1	-1	i
C[C@]12CC[C@@H]3c4ccc(O)c(O)c4CC[C@H]3[C@@H]1CC[C@@H]2O	4	3	6	57*	i	PfM18AAP inh-2=92*;CTSL1 counter=-4
COc1ccccc1CN1CCCC(C(=O)c2ccccc2OC)C1 (stereo not drawn)	6	1	4	0	i
SMILES	Granule exo inh	Platelet DG rel	ABHD5 PLIN5 PPI	PfM18AAP inh-1	Rce1 inh	others
C=CCOC(=O)C1=C(C)OC(N)=C(C#N)C12C(=O)N(CN1CCOCC1)c1ccccc12 (stereo not drawn)	6	-3	1	1	i
O=C1NC(=O)N(CCc2ccc(F)cc2)C(=O)/C1=C\C=C\c1ccccc1	66*	x	5	2	x
CC1=C(C(=O)O)N2C(=O)[C@@H](NC(=O)CCCC(=O)O)[C@H]2SC1	-2	-6	-8	36*	i	PfM18AAP inh-2=15;CTSL1 counter=3
O=C1CC[C@@]2(O)[C@H]3Cc4ccc(O)c5c4[C@@]2(CCN3CC2CC2)[C@H]1O5	3	0	-7	9	i
CCOP(=O)(OCC)C(O)c1ccc2c(c1)OCO2 (stereo not drawn)	-12	6	4	-18	i
C[N+]1(C)C2CC[C@H]1CC(OC(=O)C(CO)c1ccccc1)C2 (stereo partly drawn)	13	x	0	x	x
COCCOC(=O)c1c(N)n(Cc2ccc(OC)cc2)c2nc3ccccc3nc12	3	-16	-3	35*	x	PfM18AAP inh-2=-20;CTSL1 counter=10
C/C(CC(c1ccccc1)c1c(O)c2ccccc2oc1=O)=N\Nc1ccc([N+](=O)[O-])cc1[N+](=O)[O-] (stereo not drawn)	0	3	-4	36*	i	PfM18AAP inh-2=-28;CTSL1 counter=-1
CCN(CC)c1ccc(N=Cc2c(O)n(-c3cc(OC)ccc3OC)c(=O)[nH]c2=O)cc1	3	-19	-3	34*	i
CN(C)c1ccc(C=C2C(=O)NC(=O)NC2=O)cc1	0	x	-31	x	x
CC(=NCCCN1CCCCC1)c1c(O)n(Cc2ccccc2)c(=O)[nH]c1=O	3	2	1	3	i
CCCCCCn1c(O)c(C=Nc2ccccc2N2CCOCC2)c(=O)[nH]c1=S	0	-3	4	-13	i
NC1(C(=O)O)CCCc2ccc(N(CCCl)CCCl)cc21 (stereo not drawn)	15	x	-6	x	x
C[N+]1(C)[C@@H]2CC[C@H]1CC(OC(=O)[C@@H](CO)c1ccccc1)C2 (stereo partly drawn)	-1	-1	2	44*	i	PfM18AAP inh-2=33*;CTSL1 counter=-2
CCNC(=O)[C@H]1O[C@@H](n2cnc3c(N)ncnc32)[C@H](O)[C@@H]1O	-4	84*	-3	1	i
Cc1cc(C)cc(N2C(=O)NC(=O)/C(=C/c3cccn3-c3ccc(Cl)cc3)C2=O)c1	13	1	2	21	i
COc1cc(/C=N/n2cnnc2)ccc1OC(=O)N(C)C	-1	-2	-8	0	i
COc1ccc(-n2c(/C=C/c3ccc(O)c(O)c3)nc3ccccc3c2=O)cc1	8	-4	1	63*	i	PfM18AAP inh-2=45*;CTSL1 counter=1
